Data reported in PubChem BioAssay (Tox21).
Records with an inconclusive call do not appear. Activity calls are given as the source filed them. The call rests on the fitted dose curve; in most records, active means well fitted cell-killing curve with a large enough effect in the repeat runs; inconclusive means weak or mixed curves, or effect the other way; inactive means flat fitted curve, though single readings scatter.

Assay: cAMP Responsive Elements (CRE) small molecule agonists, cell-based qHTS assay: qHTS cell viability counter screen (AID 2060914); further: nearly all actives have a fitted effect of over 50% in size
Conditions: CRE-bla HEK293T viability, CellTiter-Glo luminescence, 5 h; series mostly up to 92.4 µM; activity change, negative = cytotoxicity: at the top concentration
Procedure, shortened: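 CRE-bla HEK293T cells in 10% dialyzed FBS medium were exposed to compounds for 3 h at 37C after 18 h plating. CellTiter-Glo was then added in the same wells, and luminescence was read after 30 min at room temperature.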
On the % scale 0 is the no-effect control and ±100 the full control effect.

SMILES | activity change, negative = cytotoxicity | Potency
C1CS1 | -20.1% (inactive) | –
CN1C2CCC(C)(C)C1CC(OC(=O)C(O)(c1cccs1)c1cccs1)C2 (stereo not drawn) | 0.661% [at 42.5 µM] (inactive) | –
O=[N+]([O-])C(Br)(CO)CO | 16.2% (inactive) | –
CC(=O)NNc1ccccc1 | -5.05% (inactive) | –
CCOP(=S)(OCC)Oc1ccc(Cl)cc1Cl | -9.03% (inactive) | –
CC(C)CCCCCOC(=O)c1ccccc1C(=O)OCCCCCC(C)C | 0.531% (inactive) | –
BrCCCCCCBr | -12.3% (inactive) | –
Nc1ccc(-c2ccc(N)c(N)c2)cc1N | – | inactive
CN1C(=O)NC(=O)C(C)(C2=CCCCC2)C1=O (stereo not drawn) | 1.19% [at 42.5 µM] (inactive) | –
Clc1cccc2ccccc12 | -8.78% (inactive) | –
NC(=S)C(N)=S | -18% (inactive) | –
O=C(Oc1ccc(Br)cc1)N1CCN2CCC1CC2 | -16.4% (inactive) | –
Cc1cc(-c2ccc(N)c(C)c2)ccc1N | – | inactive
Cl/C=C/Cl | – | inactive
N#CC(Br)(Br)C(N)=O | -3.63% (inactive) | –
OC(Cc1ccccc1Cl)(Cn1cncn1)C1(Cl)CC1 (stereo not drawn) | -0.427% (inactive) | –
Clc1c(Cl)c(Cl)c(Cl)c(Cl)c1Cl | 9.47% [at 8.39 µM] (inactive) | –
O=[N+]([O-])c1ccccc1CCl | 0.0141% (inactive) | –
CCC1(C2=NCCN2)Cc2ccccc2O1 (stereo not drawn) | -1.59% [at 42.5 µM] (inactive) | –
Cc1ccc(CCl)cc1 | 9.08% (inactive) | –
CCC(C)c1cc([N+](=O)[O-])cc([N+](=O)[O-])c1O (stereo not drawn) | 3.78% (inactive) | –
O=C1NC(=O)C(=O)C(=O)N1 | 1.87% (inactive) | –
Nc1cnn(-c2ccccc2)c(=O)c1Cl | 9.4% (inactive) | –
ClCCOCCCl | – | inactive
c1ccc2c(c1)CCNC2 | -3.59% (inactive) | –
CC[C@H](N)c1ccccc1 | -0.64% (inactive) | –
O=S(=O)(O)O | – | inactive
C[C@H]1O[C@H](OC2[C@@H](O)[C@@H](O)C(O)[C@H](O)[C@H]2O)[C@@H](N)C[C@@H]1N=C(N)C(=O)O (stereo partly drawn) | 5.36% (inactive) | –
